Inconclusive results are not listed. A call without a number means that no potency is given here. Active and inactive are the calls of the source. Calls follow the shape of the dose curve; as a rule, active = well fitted curve in the direction sought with a large enough effect in the repeat runs; inconclusive = weak or mixed curves; inactive = no such curve, though single readings can be large; an effect the other way counts as inactive or inconclusive.

One assay can be described thus: qHTS assay to identify small molecule HDAC inhibitors (AID 1259364).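 Also: wild-type HCT-116 cells with endogenous class I/II HDAC activity; top concentration of the series differs between compounds; nearly all actives have a fitted effect of over 45% in size.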 To be noted: HCT-116 HDAC-Glo I/II luminescence, 2 h; series mostly up to 92.4 µM. In short, it runs like this:
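Screening used wild-type human colon HCT-116 cells incubated overnight, dosed with compounds for 2 hours, and assayed with a homogeneous luminogenic HDAC I/II reagent for 30 minutes at room temperature.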
As to `O=C(O)COc1ccc(Cl)cc1`, the Potency result is “inactive”.

In the case of `C=CC(=O)OC`, the Potency result is “inactive”.

On to `C/C(=C\c1ccccc1)[N+](=O)[O-]`, for which the Potency result was “inactive”.

Take `C=COC(C)=O`: the Potency result is “inactive”.

A short description of the next assay: qHTS assay to identify small molecule HDAC inhibitors - cell viability counter screen (AID 1259365). Also: nearly all actives have a fitted effect of over 50% in size. Particulars: HCT-116 viability, CellTiter-Glo ATP luminescence, 2 h; series mostly up to 92.4 µM. In short, it runs like this:
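Following a 2hr exposure of overnight-plated wild-type HCT-116 cells to DMSO-delivered compounds, CellTiter-Glo was added and luminescence recorded after 30min at room temperature.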
On the technique in general: qHTS replaces the single test concentration by a dilution series.
With `Cl/C=C\C[N+]12CN3CN(CN(C3)C1)C2`, the Potency result is “inactive”.

For the compound `O=C(O)c1ccccc1C(=O)Nc1cccc2ccccc12`, the Potency result was “inactive”.

As for `O=S(=O)(Cl)c1ccccc1`, the Potency entry is “inactive”.

In the case of `O=C(O)C1(c2ccc3c(c2)OC[C@H](Cc2ccc(-c4ccccc4)cc2)[C@H]3O)CCCC1`, the Potency result was “inactive”.

With `Clc1cccc2ccccc12`, the Potency entry is “inactive”.

As for `C=CC(C)=O`, the Potency entry was “inactive”.

With `COC(=O)C(Br)CBr` (stereo not drawn), the Potency entry is “inactive”.

In the case of `CCCN(CCC)c1c([N+](=O)[O-])cc(S(C)(=O)=O)cc1[N+](=O)[O-]`, the Potency result was “inactive”.

As for `NNC(=O)c1cccnc1`, the Potency result was “inactive”.

For the compound `COc1c(C(C)(C)C)cc([N+](=O)[O-])c(C)c1[N+](=O)[O-]`, the Potency entry is “inactive”.

Regarding `[O-][Cl+]O`, the Potency entry is “inactive”.

For `Nc1nc(N)nc(N)n1`, the Potency entry is “inactive”.

`O=Cc1ccc2c(c1)OCO2`: the Potency result was “inactive”.

`CCO[C@H]1O[C@@H]2OC3(C)CC[C@H]4[C@H](C)CC[C@@H]([C@H]1C)[C@@]24OO3`: the Potency result is “inactive”.

Consider `CO/N=C(/C(=O)OC)c1ccccc1COc1ccccc1C`, for which the Potency entry is “inactive”.

Consider `CC(=O)NC1CCSC1=O` (stereo not drawn), for which the Potency entry was “inactive”.

Consider `CCCCOC(=O)c1ccccc1C(=O)OCc1ccccc1`, for which the Potency result was “inactive”.

Regarding `C=CC(=O)OCC(C)O` (stereo not drawn), the Potency result was “inactive”.

For `CCOC(=O)C(Cl)C(C)=O` (stereo not drawn), the Potency result was “inactive”.

Regarding `O=Cc1ccc(Cl)cc1Cl`, the Potency result is “inactive”.

For `CC(C)(CCl)C(=O)Cl`, the Potency result was “inactive”.

For `CCCCN(N=O)C(=N)N[N+](=O)[O-]`, the Potency entry is “inactive”.

Regarding `Nc1nc(=S)[nH][nH]1`, the Potency entry is “inactive”.

In the case of `CC1C(=O)C[C@]2(C(C)C)C[C@H]12` (stereo partly drawn), the Potency entry is “inactive”.
